Measurements as given in PubChem BioAssay AID2205 (University of Pittsburgh Molecular Library Screening Center, 2009).
In all, about 200,000 compounds went through this assay and about 1,600 (0.8%) were called active.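 The calls were made as follows: active = plate Z-score above 3 for both tubulin-high and condensed-nucleus cell shares, with cell loss under 80%, at 10 µM; inactive = the rest, inconclusive results apart.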 The list comes from a sample in which actives are over-represented; it also holds similar structures and randomly drawn compounds.

Test: microtubule stabilizers in HeLa cells, primary screen, imaging, high-content imaging (AID 2205);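 as to % tubulin-high responders: anti alpha tubulin signal scored within the nucleus-defined area of each cell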;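 as to toxicity: 0% = mean cell density of plate MIN control wells and 100% = no cells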
Conditions: HeLa tubulin immunostaining HCS, 24 h, at 10 µM; % Hoechst-high responders: measured here: nuclear condensation Hoechst responders, stronger effect = higher value, share of cells brighter than vehicle mean+2SD; % tubulin-high responders: stronger effect = higher value, share of cells brighter than vehicle mean+2SD; toxicity: measured here: cytotoxicity by cell density

| Structure (SMILES) | % Hoechst-high responders [%] | % tubulin-high responders | toxicity [%] |
| --- | --- | --- | --- |
| CCOc1cc(/C=C(\C#N)c2nc(-c3cccs3)c(NC(C)=O)s2)ccc1O | 49.3 | 16.7% (active) | 32.4 |
| CCOC(=O)c1sc2nc(C)nc(SCC(N)=O)c2c1C | 2.34 | 3.35% (inactive) | 5.02 |
| Cc1ccc2nc(-c3ccccn3)cc(C(=O)Nc3ccc4c(c3)OCO4)c2c1 | 2.11 | 3.85% (inactive) | 5.75 |
| CCOC(=O)c1sc2nc(CSc3ccccc3)[nH]c(=O)c2c1C | 28.5 | 17.6% (active) | 32.2 |
| CCc1ccccc1NC(=S)N(CCN1CCCCCC1)Cc1ccco1 | 2.22 | 4.39% (inactive) | 2.58 |
| COc1ccc(C)cc1NC(=O)CSc1nnc(CC(=O)Nc2ccccc2F)n1C | 1.3 | 2.49% (inactive) | 3.08 |
| COc1ccc(C2=NOC(C(=O)NCc3ccco3)C2)cc1OC (stereo unspecified) | 22.4 | 39.6% (active) | 66.2 |
| COc1ccc(/C=C/C(=O)OCC(=O)Nc2cccc(Oc3ccccc3)c2)c(OC)c1 | 4.35 | 1.52% (inactive) | 2.38 |
| COc1ccccc1-c1nc(C#N)c(N2CCC(C(N)=O)CC2)o1 | 1.21 | 0.805% (inactive) | 3.26 |
| CN(CC(=O)NC1CCCC1)S(=O)(=O)c1cnc[nH]1 | 1.61 | 4.66% (inactive) | 8.08 |
| Cc1ccccc1NCC(=O)N/N=C\c1ccc([N+](=O)[O-])s1 | 2.71 | 2.44% (inactive) | 1.44 |
| CC1(C)CC(=O)C(CC(=O)N2CCC(Cc3ccccc3)CC2)C(=O)C1 | 2.54 | 4.67% (inactive) | 7.14 |
| Cc1cc(C(=O)OCC(=O)NCc2ccco2)c(C)n1-c1ccccc1 | 31.8 | 24.1% (active) | 57.4 |
| COC(=O)c1ccccc1NS(=O)(=O)c1ccc2[nH]c(=O)[nH]c2c1 | 5.36 | 4.9% (inactive) | 0.144 |
| CCOC(=O)c1cc(NC(=O)c2cccnc2)cc(C(=O)OCC)c1 | 1.98 | 4.37% (inactive) | 5.37 |
| O=C(COC(=O)Cn1cnc2ccccc2c1=O)NCc1ccccc1Cl | 1.88 | 6.58% (inactive) | 5.1 |
| Cc1ccsc1C(=O)N/N=C/c1ccc([N+](=O)[O-])cc1 | 2.36 | 3.58% (inactive) | 0.132 |
| CCOC(=O)c1cnc2ccc(F)cc2c1Nc1ccc2c(c1)OCCO2 | 3.26 | 2.38% (inactive) | 9.58 |
| O=C(Nc1ccccc1)/C(=C/c1ccc([N+](=O)[O-])cc1)NC(=O)c1ccccc1 | 4.34 | 2.81% (inactive) | 7.05 |
| CC(C)C(=O)NC(=S)Nc1ccccc1F | 1.63 | 3.48% (inactive) | 5.15 |
| COc1cccc(CN(C)CC(=O)Nc2sc3c(c2C#N)CCC3)c1 | 1.26 | 3.67% (inactive) | 4.57 |
| COc1cc2c(cc1O)[C@H](Cc1ccc(Oc3cc(C[C@@H]4NCCc5cc(OC)c(O)cc54)ccc3O)cc1)NCC2 | 2.73 | 2.04% (inactive) | 13.6 |
| O=C(Cn1nnc(-c2ccccc2)n1)N/N=C/c1ccc(-c2ccc(Cl)cc2)o1 | 2.75 | 3.12% (inactive) | 5.19 |
| COc1ccccc1NC1=NC2(CCCC2)N=C(N)N1 | 1.77 | 2.5% (inactive) | 14.7 |

| Structure (SMILES) | % Hoechst-high responders [%] | % tubulin-high responders | toxicity [%] |
| --- | --- | --- | --- |
| Cc1ccc(S(=O)(=O)CCC(=O)OCc2ccccc2)cc1 | 1.72 | 4.05% (inactive) | 4.99 |
| Cc1ccc(-c2cc(=O)c3ccc(Cl)cc3[nH]2)cc1 | 1.34 | 2.15% (inactive) | 1.49 |
| O=C(NNc1ccccn1)c1ccc(Cl)nc1 | 2.04 | 3.3% (inactive) | 8.78 |
| CN(Cc1ccccc1)C(=O)COC(=O)c1ccccc1Nc1ccccc1 | 1.59 | 6.59% (inactive) | 4.42 |
| COc1ccc(C(=O)NC(=S)Nc2ccc(N3CCCC3)cc2)cc1OC | 1.47 | 1.79% (inactive) | 9.06 |
| COc1ccc(CC(NC(C)=O)C(=O)NC2CCN(C(=O)C3CC3)CC2)cc1OC (stereo unspecified) | 1.12 | 2.29% (inactive) | 9.53 |
| COc1ccc(CN(C)C(C)C(=O)NC2CCCc3ccccc32)cc1 (stereo unspecified) | 4.92 | 11.4% (active) | 14 |
| Cc1cc(-c2nnc(CCC(=O)NC(c3ccccc3)c3ccccc3)o2)no1 | 1.8 | 2.51% (inactive) | 7.53 |
| CSc1ncccc1C(=O)N1CCCC(CCC(=O)NCc2ccccc2F)C1 (stereo unspecified) | 1.74 | 2.45% (inactive) | 3.21 |
| COc1ccccc1NC(=O)C1=C(C)Nc2nc3ccccc3n2C1c1cccs1 (stereo unspecified) | 37.9 | 14.5% (active) | 54.8 |
| O=c1[nH]n(-c2ccc([N+](=O)[O-])cc2)c(=O)c2ccccc12 | 1.89 | 3.4% (inactive) | 9.65 |
| CCOc1ccc(NC(=O)COc2ccc(C(=O)NC3CCCc4ccccc43)cc2OC)cc1 (stereo unspecified) | 2.51 | 5.53% (inactive) | 4.7 |
| CCC1=C(C(=O)OC)C(c2cc(OC)ccc2OC)C(C#N)=C(N)O1 (stereo unspecified) | 3.6 | 3.6% (inactive) | 4.77 |
| O=c1[nH]c(N2CCN(Cc3ccc4c(c3)OCO4)CC2)nc2c1CCCC2 | 3.51 | 5.89% (inactive) | 3.65 |
| O=C(Nc1cccc(F)c1)c1ccc(S(=O)(=O)N2CCCC2)cc1 | 3.36 | 4.55% (inactive) | 7.13 |
| N#CC1=C(N)Oc2c(sc3ccccc23)C1c1ccco1 (stereo unspecified) | 55.7 | 24.9% (active) | 32.3 |
| CC(=O)Nc1ccc(S(=O)(=O)NC2(C(F)(F)F)C(=O)NC(C)=C2C#N)cc1 (stereo unspecified) | 0.651 | 0.947% (inactive) | 1.71 |
| CC1=C(C(=O)Nc2ccccc2)C(c2ccco2)C(C#N)=C(SCC(N)=O)N1 (stereo unspecified) | 1.48 | 1.69% (inactive) | 9.84 |
| Cc1cc(C)n(-c2cc(Oc3ccccc3)ncn2)n1 | 0.881 | 1.4% (inactive) | 3.38 |
| Cc1ccc(Nc2ccccc2N)cc1 | 19 | 25.1% (active) | 21.1 |
| Cc1onc(C(=O)NCc2ccc(F)cc2)c1[N+](=O)[O-] | 1.75 | 2.95% (inactive) | 6.2 |
| O=C(Nc1ccn(Cc2ccccc2)n1)c1n[nH]c([N+](=O)[O-])c1Cl | 13.3 | 9.59% (active) | 24.4 |
| CSc1ccc(/C=N\NC(=O)CC(=O)NC(C)C)cc1 | 1.95 | 3.08% (inactive) | 8.56 |
| COC(=O)C1=C(Nc2ccc(OC)cc2)C=C(C)C(C(=O)OC)C1c1ccc(C)cc1 (stereo unspecified) | 1.91 | 2.3% (inactive) | 12.1 |

| Structure (SMILES) | % Hoechst-high responders [%] | % tubulin-high responders | toxicity [%] |
| --- | --- | --- | --- |
| NC1=NC(=O)S/C1=C\c1ccc(O)cc1 | 3.29 | 1.93% (inactive) | 4.56 |
| N=C1C(c2nc3ccccc3s2)=C(O)CN1NC(=O)c1ccc([N+](=O)[O-])cc1 | 1.37 | 9.65% (inactive) | 4.7 |
| O=C(c1cn(-c2ccccc2)nc1-c1cc2ccccc2oc1=O)N1CCOCC1 | 1.17 | 1.1% (inactive) | 0.611 |
| CCN(CC)C(=O)C(=O)c1cn(CC(=O)NCc2ccc3c(c2)OCO3)c2ccccc12 | 2.88 | 3.53% (inactive) | 7.75 |
| CCOc1[nH]n(-c2ccc(Cl)cc2)c(=O)c1C=Nc1ccc(O)cc1 | 12.9 | 33.2% (active) | 43.1 |
| CC(=O)Nc1ccc(Nc2c3ccccc3nc3ccccc23)cc1 | 8.03 | 12.5% (inactive) | 40.3 |
| Cc1ccc(S(=O)(=O)N(C)C)cc1NC(=O)COC(=O)C1COc2ccccc2O1 (stereo unspecified) | 2.45 | 3.07% (inactive) | 5.9 |
| O=C(c1cc(=O)c2ccccc2o1)N1CCN(c2ccccc2)CC1 | 2.26 | 4.68% (inactive) | 10.7 |
| COc1ccc(N2CCN(C(=O)C3CCN(S(=O)(=O)c4ccc(C)cc4)CC3)CC2)cc1 | 2.46 | 4.98% (inactive) | 9.28 |
| Cc1ccc(-n2c(C)cc(C(=O)CSc3nnc4ccccn34)c2C)cc1 | 2.88 | 3.52% (inactive) | 5.15 |
| CSc1nc(N(C)NC(=O)c2cccc(C)c2)c2ccccc2n1 | 33.9 | 13.4% (inactive) | 39.2 |
| COc1ccc(NC(=O)CSc2nnc(-c3ccccc3F)n2C2CC2)cc1S(N)(=O)=O | 2.54 | 1.8% (inactive) | 10.7 |
| C/C(=N\NC(=O)c1ccccc1C)c1ccc(N2CCOCC2)cc1 | 0.821 | 1.28% (inactive) | 5.09 |
| CCCCCCCCCCOC(=O)C[N+](C)(C)CC1CCCCC1O (stereo unspecified) | 2.44 | 1.85% (inactive) | 7.67 |
| CCCCNC(=O)CSc1nc2n[nH]c(C)c2c(=N)n1-c1cccc(Cl)c1C | 2.38 | 2% (inactive) | 5.31 |
| CCc1ccc2c(c1)C(c1ccc([N+](=O)[O-])cc1)=NNC(c1ccccc1)=N2 | 3.31 | 2.17% (inactive) | 4.07 |
| COc1ccccc1Nc1nc(N)nc(CN(C)C2CCCCC2)n1 | 1.52 | 3.4% (inactive) | 5.42 |
| COc1ccc(-c2n[nH]c(C)c2-c2ccc(OC)c(OC)c2)c(O)c1 | 19 | 42.8% (active) | 76 |
| Nc1ccc(Nc2ccccc2)cc1 | 2.02 | 3.57% (inactive) | 3.51 |
| COc1ccccc1N1CC(O)=C(c2nc3ccccc3s2)C1=N | 9.29 | 17.8% (active) | 14.3 |
| CCN1/C(=C\c2ccc3ccccc3[n+]2CC)Sc2cc(C)ccc21 | 5.5 | 8.18% (active) | 19.1 |
| CCOC(=O)N1CCN(S(=O)(=O)c2ccc(C(=O)Nc3ccc(F)cc3F)cc2)CC1 | 35.2 | 29.1% (active) | 67.6 |
| COC(=O)c1ccc(NCC(=O)N2CCCCCC2)cc1 | 2.09 | 3.14% (inactive) | 2.78 |
| CC(C)n1c(=O)[nH]c2cc(C(=O)Nc3ccccc3)ccc21 | 0.954 | 1.61% (inactive) | 1.51 |
